PP1 counter = counter-screen for PP5 inhibitors: inhibitors of human PP1-alpha | P62136 | purified PP1alpha, OMFP fluorescence | inhibition, % at 6.7 µM | 0.9% of 320,000 active | AID 2235;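 active = inhibition above the mean inhibition of all tested compounds plus 3 SD, computed separately for each screening campaign, cut at about 15% in these data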
PP5 inh = inhibitors of human protein phosphatase 5 (PP5); purified PP5c, OMFP substrate fluorescence; AID 1987; inhibition, % at 6.7 µM; 0.18% of 320,000 active;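 active = inhibition above the campaign's mean inhibition across all tested compounds plus 3 SD, cut at about 9.5% in these data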
STK33 inh = human STK33 kinase inhibition. inhibition, % at 10 µM. Q9BYT3. purified STK33, MBP phosphorylation, ADP-Glo luminescence. AID 2661. 0.073% of 320,000 active;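 active = inhibition at or above 25%, using the most active replicate where run in duplicate; inactive = inhibition below 25%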
Target sequence (Q9BYT3 whole entry, looked up): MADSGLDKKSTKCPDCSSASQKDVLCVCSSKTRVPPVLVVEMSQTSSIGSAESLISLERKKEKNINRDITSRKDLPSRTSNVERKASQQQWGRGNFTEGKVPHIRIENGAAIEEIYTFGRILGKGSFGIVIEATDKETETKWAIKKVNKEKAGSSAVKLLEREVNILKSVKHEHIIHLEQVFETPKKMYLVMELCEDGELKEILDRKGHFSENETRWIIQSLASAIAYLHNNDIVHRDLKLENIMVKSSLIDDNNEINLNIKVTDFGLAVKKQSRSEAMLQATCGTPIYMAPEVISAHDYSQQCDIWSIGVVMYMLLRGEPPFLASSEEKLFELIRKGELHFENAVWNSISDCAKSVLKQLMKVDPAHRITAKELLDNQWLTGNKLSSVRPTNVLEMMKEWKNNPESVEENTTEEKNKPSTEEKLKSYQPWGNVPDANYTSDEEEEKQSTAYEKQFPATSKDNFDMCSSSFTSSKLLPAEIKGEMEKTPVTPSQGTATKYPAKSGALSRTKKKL
Dyrk1A ADPGlo = Dyrk1A (rat) kinase inhibition. 0.43% of 310,000 active. ADP-Glo luminescence, NFATc1 peptide. AID 504441. inhibition, % at 12.5 µM. Q63470; in the data active = inhibition above about 50%
HIF activator = HIF pathway transcriptional activation; U2OS HRE-luciferase reporter, luminescence; normalized: DMSO 0%, desferrioxamine 100%; activation, % at 7.5 µM (by protocol); 0.32% of 300,000 active;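 active = mean activation of at least 10% of the iron chelator positive control signal, with at least half of replicates also reaching 10%; inconclusive = mean and replicate majority disagree about reaching 10%; inactive = mean and most replicates under 10%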
PP1 confirm = human PP1 phosphatase inhibition, confirmation. shares compounds with PP1 counter. inhibition, % at 6.7 µM. 52% of 1,900 active. purified PP1alpha, OMFP substrate fluorescence;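 active = mean PP1 inhibition above a set limit taken from the earlier primary screen, cut at about 15% in these data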
PP5 counter = inhibits human PP5 phosphatase in PP1 counter-screen | shares compounds with PP1 counter | purified PP5c, OMFP fluorescence | inhibition, % at 6.7 µM | 4% of 1,900 active;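 active = mean PP5 inhibition over triplicate wells above about 9.5% taken from the earlier PP1 screen, limit read from the data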
Hits are given with their value; i = inactive; ? = inconclusive; nt = no result shown. Rows were chosen to be rich in hits. Some 1.5% of all compounds tested hit in one or more screens of this group.

SMILES	PP1 counter	PP5 inh	STK33 inh	Dyrk1A ADPGlo	HIF activator	PP1 confirm	PP5 counter
Cc1ccc(C(=O)N2CC(=O)NC(=O)C2)cc1	i	i	i	nt	i	nt	nt
COc1cccc(-c2nc(NCCN3CCOCC3)c3ccccc3n2)c1O	i	i	i	i	i	nt	nt
O=C(COC(=O)CNC(=O)c1ccc(Cl)cc1Cl)NCc1ccco1	i	i	i	i	i	nt	nt
Nc1cccc(Nc2nc(OC(C(F)(F)F)C(F)(F)F)nc(OC(C(F)(F)F)C(F)(F)F)n2)c1	18	19	i	i	i	16	15
O=C(NNC(=O)c1ccccc1Br)c1cccc(Cl)c1	i	i	i	i	i	nt	nt
O=C(c1ccccc1)N1N=C(c2ccccc2)CC1c1ccccc1O (stereo not drawn)	i	i	i	i	i	nt	nt
N#Cc1cccc(NC(=O)CNc2cccc(S(=O)(=O)N3CCCC3)c2)c1	21	i	i	i	i	i	i
C=CCOc1ccc(CNCCc2ccc(S(N)(=O)=O)cc2)cc1	i	i	i	i	i	nt	nt
Nc1nc(SCC(=O)NCCc2ccccc2)[nH]c(=O)c1-c1ccccc1	i	i	i	nt	i	nt	nt
NNC(=O)Cn1c(SCc2ccccc2)nc2ccccc21	18	i	i	i	i	i	i
CCOC(=O)c1cc(NC(=O)C2C3C=CC(O3)C2C(=O)O)cc(C(=O)OCC)c1 (stereo not drawn)	17	23	i	i	i	i	i
Cc1c(NC(=O)CSCc2ccco2)c(=O)n(-c2ccccc2)n1C	i	i	i	i	i	nt	nt
CCCCn1c(-c2ccc(C(C)(C)C)cc2)nc2cc3[nH]c(=O)c(C(C)C)nc3cc21	i	i	i	i	i	nt	nt
C#Cc1ccc([C@H]2C=C(C(=O)N3CCN(Cc4ccccc4)CC3)O[C@@H](OCc3ccc(CO)cc3)C2)cc1	19	i	i	i	i	20	i
Cc1ccc(C2Cc3cc(O)c(O)cc3CN2)cc1 (stereo not drawn)	i	i	i	nt	i	nt	nt
CCOc1ccc(N2CSC3=C(C#N)C(c4ccco4)CC(=O)N3C2)cc1 (stereo not drawn)	31	i	i	i	i	i	13
CCc1ccc(NC(=O)C2C3CCC(O3)C2C(=O)O)cc1 (stereo not drawn)	74	80	i	nt	i	18	38
Cc1ccc(-n2nc3ccc(NC(=O)/C=C/c4ccco4)cc3n2)cc1	19	i	i	i	i	i	i
O=C(Nc1ccc(N2CCN(C(=O)c3ccco3)CC2)cc1)c1ccc(Br)cc1	21	i	i	i	i	39	i
CCCCCCSc1cccc(-c2nc3ccc(C)cn3c2NCc2ccccc2)c1	i	i	i	i	i	nt	nt
O=c1[nH]c(C2CCN(S(=O)(=O)c3ccc(C(F)(F)F)cc3)CC2)nc2c1nnn2Cc1ccc(F)cc1	19	i	i	i	?	i	i
N#Cc1ccc(-c2csc(NNC(=O)c3ccccc3)n2)cc1	i	i	i	i	i	nt	nt
Cc1ccc(-c2csc(NC(=O)CSc3nc4ccccc4[nH]3)n2)cc1	nt	nt	nt	i	i	nt	nt
CCC1=NN2C(=N)/C(=C\c3ccc(SCc4ccco4)o3)C(=O)N=C2S1	i	i	i	i	i	nt	nt
O=C(c1ccccc1NS(=O)(=O)c1cccc2cccnc12)N1CCOCC1	i	i	i	i	i	nt	nt
SMILES	PP1 counter	PP5 inh	STK33 inh	Dyrk1A ADPGlo	HIF activator	PP1 confirm	PP5 counter
CCOC(=O)c1sc(-c2ccc(Cl)cc2)nc1O	25	i	i	i	i	18	i
Cc1onc(-c2ccccc2)c1C(=O)NC(=S)NNC(=O)c1cc(-c2ccc(F)cc2)n[nH]1	29	i	i	i	i	22	i
O=C(CN1C(=O)S/C(=C\c2ccc(Cl)cc2)C1=O)NNC(=O)c1ccccc1O	18	i	i	i	i	i	i
O=C(c1ccc(Cl)cc1)N1CCN(CCc2ccccn2)CC1	nt	nt	i	i	i	nt	nt
CC(=O)Oc1ccc2c(=O)c(Oc3ccccc3[N+](=O)[O-])coc2c1	56	i	i	i	i	i	i
NC(=O)CC(NC(=O)c1ccccc1)c1ccc(N2CCC(N3CCCC3)CC2)c([N+](=O)[O-])c1 (stereo not drawn)	i	i	i	i	i	nt	nt
O=C1NC(=S)S/C1=C\c1ccc(SCc2ccccc2)o1	i	i	i	i	nt	nt	nt
Cc1ccc(/C=N/Nc2ccnc3cc(Cl)ccc23)c(C)c1	33	i	i	i	i	i	i
Cc1ccc(C)c(NC(=O)C(OC(=O)c2ccc(CO)cc2)c2ccccc2)c1 (stereo not drawn)	nt	nt	nt	i	nt	nt	nt
Cc1ccc(C(=O)Nc2nnc(NC(=S)Nc3ccccc3)s2)cc1	21	i	i	nt	i	24	i
Cc1ccc(NC(=O)C(OC(=O)c2ccc(C=O)cc2)c2ccccc2)cc1Cl (stereo not drawn)	22	i	i	i	i	i	i
CCCCCCCCCCCCCCCC[n+]1ccc(/C=N/O)cc1	53.8	i	i	i	nt	32.2	14.9
CCOc1ccc(NCc2nnc(SCc3ccc(Cl)cc3)n2-c2ccccc2)cc1	18	i	i	i	i	i	i
CCOC(=O)/C(=N\Nc1cccc(C(F)(F)F)c1)N(CCOC)CCOC	i	i	i	i	i	nt	nt
O=C(COC(=O)CNC(=O)c1ccc(Cl)cc1)Nc1ccc(Cl)cc1C(F)(F)F	i	i	i	nt	i	nt	nt
O=C1C=C(c2ccc(F)nc2)CCC1	i	i	i	i	i	nt	nt
Nc1cc(C(=O)OCC(=O)Nc2cccc(S(=O)(=O)N3CCOCC3)c2)ccc1Cl	nt	nt	i	i	nt	nt	nt
O=C(COc1ccccc1)N1CCN(S(=O)(=O)c2ccc(Br)cc2)CC1	22	i	i	i	i	i	i
CCOC(=O)c1oc2c(CN3CCN(C)CC3)c(O)c(CC)cc2c(=O)c1-c1nc2ccccc2s1	nt	nt	nt	i	nt	nt	nt
Oc1c(CN2CCc3ccccc3C2)cc(Cl)c2cccnc12	31	i	i	i	50	40	i
Cc1ccc(Nc2c(-c3ccc(N4CCOCC4)cc3)nc3cnccn23)cc1	63	i	i	i	i	i	i
CCOC(=O)c1cc(NC(=O)C2C3CCC(O3)C2C(=O)O)cc(C(=O)OCC)c1 (stereo not drawn)	57	65	nt	i	i	i	19
NC[C@H](Cc1ccccc1)NCCCCC1CCCCC1	i	i	i	i	nt	nt	nt
O=C(c1ccc2ncsc2c1)N1CCCCC1	i	i	i	nt	i	nt	nt
CC(C)(O)c1ccccc1CC[C@@H](SCC1(CC(=O)O)CC1)c1cccc(/C=C/c2ccc3ccc(Cl)cc3n2)c1	35	i	i	i	i	43	i
Cc1ccc(S(=O)(=O)Nc2ccc(C(=O)N3CCN(c4ccccc4O)CC3)cc2)cc1[N+](=O)[O-]	i	i	i	i	i	nt	nt
CCCCCCCCC[n+]1cccc2c3ccccc3ccc21	19.2	i	i	i	i	i	i
CCCCCCCCCCCCCCCC[n+]1cccc2ccccc21	52.2	i	50.0	i	nt	37.5	i
CCOC(=O)Cc1csc(NC(=O)c2sc3nc4cc(C)ccc4cc3c2N)n1	28	i	i	i	i	33	i
CC(C)(C)C(=O)N1CCN(c2ccc([N+](=O)[O-])c(-n3nc(-c4ccccc4)c4ccccc4c3=O)c2)CC1	22	i	nt	i	i	i	i

Assay outcomes as filed in PubChem BioAssay.
